Screening results from PubChem.
Rows were chosen to be rich in hits. Some 5.4% of all compounds tested hit in one or more screens of this group.
PNC inhibitor = perinucleolar compartment assembly inhibition; activity change (PNC), negative = inhibition, % at 10 µM; 140,000 compounds, 3.1% hits; PC3M PTB-GFP, PNC prevalence imaging, 16 h; active compounds read low;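 active = readout at or below -70, meaning at least 70% loss of cells showing the perinucleolar compartment, a nuclear body marking cancer cells; inconclusive = readout between -30 and a set limit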;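 note: plate controls were DMSO wells for no effect and camptothecin positive control wells for full effect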
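Compounds are pinned in duplicate onto adhered PC3M cells stably expressing GFP-tagged PTB and incubated 16 h at 37 C. Cells are then fixed, nuclei stained with Hoechst, and PNC-positive cells counted.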
IMPase cell inh = cell-permeable inhibitors of inositol monophosphatase (IMPase) | 120,000 tested, under 10 active | inhibition (IP1 accumulation), % at 46.1 µM | CHO-M1 cells, IP1 accumulation, HTRF TR-FRET ratio | AID 901; active = well fitted curve in the direction sought with a large enough effect in the signal ratio, not every such curve was filed as active; inconclusive = small, poorly fitted or top-dose-only effect, or a change in a side signal; inactive = no such curve, though single readings can be large or run the other way; the % refers to the signal ratio;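 note: cells stimulated with carbachol in lithium chloride buffer; plate controls were DMSO basal wells for no effect and reference inhibitor wells for full effect; higher means more IMPase inhibition seen as more IP1 and lower FRET ratio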
Target sequence (P97697 whole entry, looked up): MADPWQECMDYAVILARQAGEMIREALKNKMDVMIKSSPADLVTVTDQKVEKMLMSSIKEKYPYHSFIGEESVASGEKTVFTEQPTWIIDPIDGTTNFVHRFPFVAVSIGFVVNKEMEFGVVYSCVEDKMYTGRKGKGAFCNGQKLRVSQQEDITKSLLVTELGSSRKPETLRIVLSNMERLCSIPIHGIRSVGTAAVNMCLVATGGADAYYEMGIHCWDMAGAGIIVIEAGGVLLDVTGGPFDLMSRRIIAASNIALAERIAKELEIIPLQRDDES
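CHO-M1, 2000 cells/well, cultured 16–30 h; cpd up to 46 uM; carbachol (50 uM solution, stimulation buffer w/ 50 mM LiCl, pH 7.4), 30 min 37C; IP-One TR-FRET, 10 min RT; Ex 320/Em 665, 620; Hill-fit AC50.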
12-hLO inh = 12-hLO (ALOX12) enzyme inhibition; P18054; purified 12-hLO, xylenol orange hydroperoxide absorbance; Potency, µM (series often up to 57.1 µM), inactives show at the highest dose activity change, negative = inhibition, actives largely listed as inhibitors; 150,000 compounds, 0.12% hits; AID 1452; note: potency is the fitted concentration of half-maximal effect; nearly all actives have a fitted effect of over 55% in size
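Purified human 12hLO (150 nM final) was preincubated with compounds for 15 min at room temperature in 25 mM Hepes pH 7.0, 0.01% Triton X-100, then reacted with 40 uM arachidonic acid for 30 min. Hydroperoxide was detected with ferrous iron/xylenol orange.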
HPGD inh = inhibitors of human 15-hydroxyprostaglandin dehydrogenase (HPGD) | 150,000 compounds, 4.3% hits | Potency, µM, for the others: top-dose activity change, negative = inhibition, most hits filed as inhibitors | purified HPGD, NADH fluorescence kinetic, PGE2 substrate | AID 894; active = well fitted inhibition curve with a large enough effect, not every such curve was filed as active; inconclusive = small, poorly fitted or top-dose-only effect, or another doubt; inactive = no such curve, though single readings can be large or run the other way; note: potency is the fitted concentration of half-maximal effect
Target sequence (P15428 whole entry, looked up): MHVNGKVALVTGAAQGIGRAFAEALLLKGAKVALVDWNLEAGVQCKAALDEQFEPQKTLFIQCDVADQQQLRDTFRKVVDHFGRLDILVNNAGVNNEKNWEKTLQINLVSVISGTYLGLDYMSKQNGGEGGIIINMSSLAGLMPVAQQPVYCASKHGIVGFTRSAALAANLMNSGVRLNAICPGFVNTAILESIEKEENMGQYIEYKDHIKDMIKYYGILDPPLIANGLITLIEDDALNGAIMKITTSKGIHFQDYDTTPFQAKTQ
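20 nM HPGD preincubated 15 min at room temperature with compound in 50 mM Tris-HCl pH 8, 0.01% Tween 20. Started with 1 mM NAD+ and 30 uM prostaglandin E2; NADH fluorescence (360/450 nm) read 5 times over 30-s intervals, last minus first.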
IMPase Li cell = IMPase inhibition in cells with lithium potentiation | CHO-M1 cells, IP1 TR-FRET (IP-One), carbachol + lithium | Potency, µM (titrated, usually from 59.4 µM), for inactives: at the top dose activity, negative = IMPase inhibition, hits mostly inhibitors | 210,000 compounds, 0.35% hits | AID 1457;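 note: IP1 builds up when IMPase is blocked and the TR-FRET signal falls; potency is the fitted concentration of half-maximal effect; plate controls were basal vehicle for no effect and high inhibitor control for full effect; nearly all actives have a fitted effect of over 50% in size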
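Lithium-sensitised IP1 accumulation assay; M1-expressing CHO cells treated 30 min at 37C with compound. Competitive antibody detection by time-resolved FRET followed a 10 min room-temperature lysis step.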
15-hLO-2 inh = inhibitors of human 15-lipoxygenase 2 (ALOX15B) | purified 15hLO-2, xylenol orange hydroperoxide absorbance | AID 881 | O15296 | Potency, µM (highest dose often 57.1 µM), for inactives: at the highest dose activity change, negative = inhibition, actives largely listed as inhibitors | 110,000 compounds, 0.56% hits; note: potency is the fitted concentration of half-maximal effect; nearly all actives have a fitted effect of over 60% in size
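Enzyme 50 nM, AA 45 uM, 25 mM Hepes pH 7.5 + 0.01% Triton X-100; cpd preinc 15 min RT, rxn 90 min RT; stop/detect with 200 uM XO + 300 uM Fe(II) in 50 mM H2SO4, 30 min; A573/A405.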
Active calls of the source: *; ? = inconclusive; · = no result shown; [ ] = remark or other dose. Unless noted, calls come from the whole dose curve; as a rule, active = well fitted curve in the direction sought with a large enough effect; inconclusive = small, poorly fitted or top-dose-only effect, or another doubt; inactive = no such curve, though single readings can be large; an effect the other way counts as inactive or inconclusive. Unless noted, % is set by controls: 0 for no effect and ±100 for the full control effect.

SMILES	PNC inhibitor	IMPase cell inh	12-hLO inh	HPGD inh	IMPase Li cell	15-hLO-2 inh
NS(=O)(=O)c1cccc2c1c([N+](=O)[O-])cc1nc(O)c(O)nc12	·	10	-16%	16µM*	26%	3%
CCOC(=O)C1CCCN(c2cc(NCCCO)c([N+](=O)[O-])c3nonc23)C1 (stereo not given)	?	·	-3%	13µM*	0%	·
O=C(CC(c1ccccc1)c1cc(Br)ccc1O)NCc1ccco1 (stereo not given)	17	-3	-11%	7.1µM*	18%[38.3 µM]	-23%
COC(=O)c1ccc(CNC(=O)c2ccc(COc3ccccc3)cc2)cc1	-100*	·	-3%	-28%	-5%	·
COc1ccc2oc(=N)c(C(=O)Nc3ccccc3)cc2c1	-83*	-7	-1%	-12%	8%[38.3 µM]	-8%
CCOC(=O)Cc1ccc(NC(=O)c2ccccc2Br)cc1	·	·	·	·	6%	·
O=C(CSc1nc2ccccc2s1)Nc1cc(S(=O)(=O)N2CCOCC2)ccc1O	-4	7	-11%	13µM*	1%	·
Cc1oc2cc(OC(=O)c3ccco3)ccc2c(=O)c1-c1nc2ccccc2n1C	-93*	·	2%	-25%	-2%	·
CCCCC1=CC2=C(OC(C)=O)C(=O)C(C)(OC(=O)CCC(=O)OC)C(=O)C2=CO1 (stereo not given)	·	·	2%	-9%	-2%	·
COC(=O)Cn1c(=NC(=O)c2sc3ccccc3c2Cl)sc2cc(S(N)(=O)=O)ccc21	25	·	1%	?	-17%	·
Nc1[nH]c(=S)[nH]c(=O)c1N=Nc1c(Br)cc(S(N)(=O)=O)cc1Br	·	·	1%[11.4 µM]	-9%	-15%	-7%[11.4 µM]
COc1ccc(-c2[nH]c(-c3ccccc3)nc2SCC(=O)Nc2nccs2)cc1	-98*	·	3%	-25%	-1%	·
O=C(O)c1ccc(-n2nnnc2SCc2ccccc2F)cc1	-11	6	7%	16µM*	7%[38.3 µM]	-17%
CCc1ccc(OCC(=O)NCc2ccco2)c(Br)c1	28	-4	-9%	35µM*	0%[38.3 µM]	-1%
COC(=O)c1c(NC(=O)Cn2nc(C(F)F)cc2C(F)F)sc(C)c1C	?	4	-9%	28µM*	13%[38.3 µM]	0%
COc1cc(NC(=O)c2cccc(COCC(F)(F)C(F)F)c2)cc(OC)c1OC	-100*	3	0%	-4%	4%	·
O=S(=O)(NCc1ccco1)c1cccc2cccnc12	-100*	-4	-1%	-9%	5%	·
COc1c2c(c3c(c1CCC(=O)O)OC(C)(C)C=C3)OC(C)(C)C=C2	·	·	7%[11.4 µM]	0%	3%	-8%[11.4 µM]
COc1cccc2sc(Nc3nnc(-c4ccccc4Cl)o3)nc12	?	-10	0%	-20%	-2%	·
CCOc1cccc2cc(C(=O)N3CCc4ccccc4C3)c(=O)oc12	28	-8	-9%	4.5µM*	24%[38.3 µM]	-7%
COc1cccc(-n2c(COc3ccccc3C)nnc2SCC(=O)O)c1	?	-4	-2%	-25%	-11%[38.3 µM]	-12%
O=C(NCCCN1CCOCC1)c1ccc(-n2c(=O)c(=O)[nH]c3ccccc32)cc1	·	·	-1%	-3%	·	·
CCOC(=O)Cn1c(=N)n(CCOc2cccc(C)c2)c2ccccc21	-97*	2	0%	-1%	2%	34%
O=C(CC1(O)C(=O)N(CCc2ccccc2)c2ccc(Br)cc21)c1ccccc1O (stereo not given)	·	-4	·	·	·	·
Cc1ccccc1OCC(=O)Nc1cccc(N(C)S(C)(=O)=O)c1	7	?	0%	-11%	-10%[38.3 µM]	-5%[11.4 µM]
SMILES	PNC inhibitor	IMPase cell inh	12-hLO inh	HPGD inh	IMPase Li cell	15-hLO-2 inh
COC(=O)c1cc(NC(=O)c2cc(C)oc2C)cc(C(=O)OC)c1	-100*	-5	0%	-21%	11%	·
CCC(C)Sc1nc2c(c(=O)[nH]c(=O)n2C)n1CC(O)COc1ccccc1C (stereo not given)	-28	3	-7%	40µM*	5%	·
O=C(O)/C(Cc1cn[nH]n1)=N\O	·	·	-4%[11.4 µM]	-6%	-8%	-1%[11.4 µM]
C=CCNC(=O)CSc1nc2cc(C(=O)OCC)ccc2n1CC	?	0	1%	25µM*	8%[38.3 µM]	-1%
CCn1cnc2c(=O)oc3ccc(S(=O)(=O)Nc4ccc(OC)cc4)cc3c21	·	7	·	·	·	·
CCCCNC(=O)CCNS(=O)(=O)c1ccc(Br)cc1	25	-2	2%	-5%	-2%	1%
Cn1c(=O)[nH]c(=O)c2c1nc(N1CCOCC1)n2CCCSc1ncccn1	-114*	2	-4%	-10%	-11%[38.3 µM]	1%
NCC(=O)NC1(C(=O)O)CCCC1	·	·	9%[11.4 µM]	-2%	11%	0%[11.4 µM]
COc1cccc(/C=N/Nc2cc(-n3nc(C)cc3-c3ccccc3)ncn2)c1O	-100*	·	0%	-11%	13%	·
CCOC(=O)CSc1nc2c(sc3ccc([N+](=O)[O-])cc32)c(=O)n1Cc1ccco1	-87*	·	0%	-16%	20%	·
CCCCn1c(SCC(=O)Nc2cc(C)on2)nc2ccccc2c1=O	?	-1	3%	?	5.6µM*	-4%
O=C1N=C(N2CCN(c3ccccc3)CC2)S/C1=C/c1cccs1	76	-8	-9%	16µM*	8%	·
CC1=NOC(=O)/C1=C\c1ccc(-c2ccccc2Br)o1	·	·	·	·	7.1µM*	·
CCOC(=O)c1ccc(-n2c(CCC(=O)O)ccc2-c2ccc(Br)cc2)cc1	·	23	·	·	·	·
Cc1cccc(CSC(=N)N)c1	-115*	-9	2%	·	·	·
O=S(=O)(O)c1ccc(NN(c2c(O)ccc3ccccc23)S(=O)(=O)O)cc1	·	·	-1%[11.4 µM]	-15%	-4%	-13%[11.4 µM]
COCCNC(=O)CCCCCn1c(=S)[nH]c2ccccc2c1=O	128	0	-2%	13µM*	-10%[38.3 µM]	·
CC(C)(C)c1cc(C(=S)N2CCN(CCO)CC2)cc(C(C)(C)C)c1O	?	8	?	25µM*	32%[38.3 µM]	16%
C/C(N)=C(/C#N)C(=O)CSc1nnc(Nc2ccccc2C)s1	17	7	-8%	28µM*	-16%[38.3 µM]	?
CCOC(=O)CSc1nsc(SCC(=O)OCC)c1C#N	-100*	12	-8%	-24%	1%	·
O=C(Nc1ccc2c(c1)OCCO2)C1CCN(S(=O)(=O)c2cccc3nsnc23)CC1	-81*	-2	1%	-15%	-2%[38.3 µM]	-1%
